Test results taken from PubChem BioAssay (Tox21).
Records with an inconclusive call do not appear. Entries that show only a call come without a potency. Calls of active or inactive are those of the source. Unless noted, the call rests on the fitted dose curve.

experiment: qHTS assay for small molecule agonists of the antioxidant response element (ARE) signaling pathway (AID 743202; active means well fitted activation curve with a large enough effect in the signal ratio in the repeat runs, not every such curve was filed as active; the % refers to the signal ratio); details: HepG2 ARE-bla reporter, beta-lactamase FRET, 16 h; series mostly up to 73.3 µM
Procedure, shortened: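 HepG2 ARE-bla cells; 16 h treatment at 37 C; FRET-based beta-lactamase fluorescence read after 2 h substrate incubation at room temperature.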
Potency means the concentration at half of the fitted maximal effect.

| SMILES | Potency |
| --- | --- |
| Cc1ccc(-n2nc(C(C)(C)C)cc2NC(=O)Nc2ccc(OCCN3CCOCC3)c3ccccc23)cc1 | inactive |
| CCCCCCCCOC(=O)c1ccc(O)cc1 | inactive |
| Oc1ccc2c(c1)-c1ccccc1C2 | 4.86 µM (active) |

experiment: qHTS assay for small molecule agonists of the antioxidant response element (ARE) signaling pathway - cell viability counter screen (AID 743203); details: ARE-bla HepG2 viability, CellTiter-Glo luminescence, 16 h; series mostly up to 73.3 µM; further: nearly all actives have a fitted effect of over 55% in size
Procedure, shortened: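 Luminescence read-out (CellTiter-Glo, 30 min at room temperature) measured cell viability in the same wells as the ARE beta-lactamase reporter. HepG2 ARE-bla cells were treated with compounds for 16 hrs at 37C/5% CO2.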

| SMILES | Potency |
| --- | --- |
| Cc1ccc(-n2nc(C(C)(C)C)cc2NC(=O)Nc2ccc(OCCN3CCOCC3)c3ccccc23)cc1 | inactive |
| CCc1cc(SCc2sc(-c3ccc(C(F)(F)F)cc3)nc2CN2CCN(c3ccc(OC)cc3)CC2)ccc1OCC(=O)O | 15.4 µM (active) |
| CC(C)CCCCCCCCCCCCCCC(=O)O | inactive |
| CCCCc1oc2ccc(NS(C)(=O)=O)cc2c1C(=O)c1ccc(OCCCN(CCCC)CCCC)cc1 | 26.6 µM (active) |
| Cc1cccc(CN2CCN(C(c3ccccc3)c3ccc(Cl)cc3)CC2)c1 (stereo not drawn) | inactive |
| O=C(Nc1cccc(Cl)c1)OCC#CCCl | 54.5 µM (active) |
| Cc1onc(-c2c(Cl)cccc2Cl)c1C(=O)N[C@@H]1C(=O)N2[C@@H]1SC(C)(C)[C@@H]2C(=O)O | inactive |
| Fc1ccc([C@@H]2CCNC[C@H]2COc2ccc3c(c2)OCO3)cc1 | 29.8 µM (active) |
| Oc1cccc(-c2c3nc(c(-c4cccc(O)c4)c4ccc([nH]4)c(-c4cccc(O)c4)c4nc(c(-c5cccc(O)c5)c5ccc2[nH]5)CC4)C=C3)c1 | inactive |
| C=C(C)C(=O)OCC[N+](C)(C)C | inactive |
| CCCCCCCC[N+](CCCCCCCC)(CCCCCCCC)CCCCCCCC | 13.7 µM (active) |
| CC(C)n1nc(-c2cc3cc(O)ccc3[nH]2)c2c(N)ncnc21 | inactive |
| COc1cccc(N)c1 | inactive |
| CCCC1O[C@@H]2C[C@H]3[C@@H]4CCC5=CC(=O)C=C[C@]5(C)[C@H]4[C@@H](O)C[C@]3(C)[C@]2(C(=O)CO)O1 (stereo partly drawn) | inactive |
| N#CSc1ccc(N)c([N+](=O)[O-])c1 | inactive |
| On1ccccc1=S | inactive |
| CC1=C(C(=O)OC(C)C)C(c2cccc([N+](=O)[O-])c2)C(C(=O)OC2CN(C(c3ccccc3)c3ccccc3)C2)=C(N)N1 (stereo not drawn) | 23.7 µM (active) |
| C=CC(=O)OCC(CO)(COCC(COC(=O)C=C)(COC(=O)C=C)COC(=O)C=C)COC(=O)C=C | 8.53 µM (active) |
| Oc1ccc2cc(SSc3ccc4cc(O)ccc4c3)ccc2c1 | inactive |
| Cc1nc(-c2ccc3c(c2)CCN(CCC2CCC(NC(=O)/C=C/c4ccc(F)cc4)CC2)CC3)no1 (stereo not drawn) | inactive |
